# According to the supplement of paper PMC8728848:
# This is one part of a sample in which the strongest signals are shown more often than they occur.
# B1: GS13846A-bth-444-19-444 (Bacteroides thetaiotaomicron) (protein)
# chain: SCENEFDVSDKADSLISVTVNTLNNQAAYNVGETAQAELWIQRGGLKDASGKVQFVVDPLLLDSLNQEDKTNYELLPENCYEMTNTEFTVDKNELCGYITYHPEKILALSAYNETKYVLPLRLISNDLAINPARNTSFLAFTILEPIVHISNAGVYNINPDLTSTMDIQIGVPFTNKWDILCNLTEDLSLIDEYNQINKVNFTLLPENAYTAPESVTLQEGVSQITASYQLKNNLVPGNYILPIKIGSITASQGGVPNNSLVIDEESNVLFCIVKEGNKINKSGWEVIECSSEHAGNEATYMIDDNESTYWHCKFKNEAGSSVPPFHFIIDMKKEITIAQIDLLNRGDGAANNIKWVEFYASNNNSEWDKIGAGDFNDEGTRATFRYYVKSTKARYLKLIIPEGYGNNCPPAAIRELTVYGLEGNN
# What was measured:
# Assay in all cases: glycan array binding signal (z-score within array); higher = stronger binding
# Conditions in all cases: glycan notation: IUPAC condensed, linker removed
# Fuc(a1-2)Gal(b1-3)GalNAc = target: Fuc(a1-2)Gal(b1-3)GalNAc
# Outline: (§1)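 Columns mapping to the same glycan were averaged after glycan names were converted to IUPAC-condensed notation. The data come from 3228 arrays in the Consortium for Functional Glycomics database, limited to those with an available protein sequence. Binding is reported as a within-array Z-score averaged across arrays of one protein sequence and across linkers.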
# [1] = target: Fuc(a1-2)Gal(b1-3)GlcNAc(b1-3)[Fuc(a1-2)Gal(b1-3)GlcNAc(b1-6)]GalNAc
# Outline: as §1
# [2] = target: Fuc(a1-2)Gal(b1-3)[Fuc(a1-4)]GlcNAc(b1-2)Man(a1-3)[Fuc(a1-2)Gal(b1-3)[Fuc(a1-4)]GlcNAc(b1-2)Man(a1-3)]Man(b1-4)GlcNAc(b1-4)GlcNAc
# Outline: as §1
# Fuc(a1-2)Gal(b1-4)Glc = target: Fuc(a1-2)Gal(b1-4)Glc
# Outline: as §1
# [3] = target: Fuc(a1-2)Gal(b1-4)GlcNAc(b1-2)Man(a1-3)[Fuc(a1-2)Gal(b1-4)GlcNAc(b1-2)Man(a1-6)]Man(b1-4)GlcNAc(b1-4)GlcNAc
# Outline: as §1
# [4] = target: Fuc(a1-2)Gal(b1-4)GlcNAc(b1-2)[Fuc(a1-2)Gal(b1-4)GlcNAc(b1-4)]Man(a1-3)[Fuc(a1-2)Gal(b1-4)GlcNAc(b1-2)Man(a1-6)]Man(b1-4)GlcNAc(b1-4)GlcNAc
# Outline: as §1
# [5] = target: Fuc(a1-2)Gal(b1-4)GlcNAc(b1-3)[Fuc(a1-3)[Gal(b1-4)]GlcNAc(b1-6)]Gal(b1-4)Glc
# Outline: as §1
# [6] = target: Fuc(a1-2)Gal(b1-4)[Fuc(a1-3)]GlcNAc(b1-2)[Fuc(a1-2)Gal(b1-4)[Fuc(a1-3)]GlcNAc(b1-4)]Man(a1-3)[Fuc(a1-2)Gal(b1-4)[Fuc(a1-3)]GlcNAc(b1-2)Man(a1-6)]Man(b1-4)GlcNAc(b1-4)GlcNAc
# Outline: as §1
# Fuc(a1-2)Gal6S(b1-4)Glc = target: Fuc(a1-2)Gal6S(b1-4)Glc
# Outline: as §1
# [7] = target: Fuc(a1-2)[Gal(a1-3)]Gal(b1-3)GlcNAc(b1-2)Man(a1-3)[Fuc(a1-2)[Gal(a1-3)]Gal(b1-3)GlcNAc(b1-2)Man(a1-6)]Man(b1-4)GlcNAc(b1-4)GlcNAc
# Outline: as §1
# [8] = target: Gal(a1-3)[Gal(a1-4)]Gal(b1-4)GlcNAc
# Outline: as §1
# [9] = target: Gal(a1-4)Gal(b1-4)GlcNAc(b1-3)Gal(b1-4)Glc
# Outline: as §1
# [10] = target: Gal(b1-3)GlcNAc(b1-2)Man(a1-3)[Gal(b1-3)GlcNAc(b1-2)Man(a1-6)]Man(b1-4)GlcNAc(b1-4)GlcNAc
# Outline: as §1
# [11] = target: Gal(b1-3)GlcNAc(b1-2)Man(a1-3)[Gal(b1-3)GlcNAc(b1-2)Man(a1-6)]Man(b1-4)GlcNAc(b1-4)[Fuc(a1-6)]GlcNAc
# Outline: as §1
# [12] = target: Gal(b1-3)GlcNAc(b1-2)[Gal(b1-3)GlcNAc(b1-6)]Man(a1-6)[Gal(b1-3)GlcNAc(b1-2)Man(a1-3)]Man(b1-4)GlcNAc(b1-4)GlcNAc
# Outline: as §1
# [13] = target: Gal(b1-3)GlcNAc(b1-3)Gal(b1-4)[Fuc(a1-3)]GlcNAc
# Outline: as §1
# [14] = target: Gal(b1-4)GlcNAc(b1-2)Man(a1-3)[GlcNAc(b1-4)][Gal(b1-4)GlcNAc(b1-2)Man(a1-6)]Man(b1-4)GlcNAc(b1-4)GlcNAc
# Outline: as §1
# [15] = target: Gal(b1-4)GlcNAc(b1-2)Man(a1-6)Man(b1-4)GlcNAc(b1-4)GlcNAc
# Outline: as §1
# [16] = target: Gal(b1-4)GlcNAc(b1-3)Gal(b1-4)GlcNAc(b1-3)Gal(b1-4)GlcNAc(b1-3)Gal(b1-4)GlcNAc(b1-2)Man(a1-3)[Gal(b1-4)GlcNAc(b1-3)Gal(b1-4)GlcNAc(b1-3)Gal(b1-4)GlcNAc(b1-3)Gal(b1-4)GlcNAc(b1-2)Man(a1-6)]Man(b1-4)GlcNAc(b1-4)[Fuc(a1-6)]GlcNAc
# Outline: as §1
# [17] = target: Gal(b1-4)GlcNAc(b1-3)Gal(b1-4)GlcNAc(b1-6)[Gal(b1-3)]GalNAc
# Outline: as §1
# Gal(b1-6)Gal = target: Gal(b1-6)Gal
# Outline: as §1
# Gal3S6S(b1-4)GlcNAc = target: Gal3S6S(b1-4)GlcNAc
# Outline: as §1
# Gal3S6S(b1-4)GlcNAc6S = target: Gal3S6S(b1-4)GlcNAc6S
# Outline: as §1
# Gal6S(b1-3)GlcNAc = target: Gal6S(b1-3)GlcNAc
# Outline: as §1
# Gal6S(b1-3)GlcNAc6S = target: Gal6S(b1-3)GlcNAc6S
# Outline: as §1
# Gal6S(b1-4)Glc = target: Gal6S(b1-4)Glc
# Outline: as §1
# Gal6S(b1-4)Glc6S = target: Gal6S(b1-4)Glc6S
# Outline: as §1
# Gal6S(b1-4)GlcNAc = target: Gal6S(b1-4)GlcNAc
# Outline: as §1
# Gal6S(b1-4)GlcNAc6S = target: Gal6S(b1-4)GlcNAc6S
# Outline: as §1
# [18] = target: GalNAc(a1-3)GalNAc(b1-3)Gal(a1-4)Gal(b1-4)GlcNAc
# Outline: as §1
binder,measurement,setting,value
B1,glycan array binding signal (z-score),Fuc(a1-2)Gal(b1-3)GalNAc,-0.247
same,glycan array binding signal (z-score),[1],-0.101
same,glycan array binding signal (z-score),[2],-0.423
same,glycan array binding signal (z-score),Fuc(a1-2)Gal(b1-4)Glc,-0.176
same,glycan array binding signal (z-score),[3],0.384
same,glycan array binding signal (z-score),[4],-0.079
same,glycan array binding signal (z-score),[5],0.069
same,glycan array binding signal (z-score),[6],-0.407
same,glycan array binding signal (z-score),Fuc(a1-2)Gal6S(b1-4)Glc,-0.234
same,glycan array binding signal (z-score),[7],-0.305
same,glycan array binding signal (z-score),[8],2.7
same,glycan array binding signal (z-score),[9],-0.018
same,glycan array binding signal (z-score),[10],0.242
same,glycan array binding signal (z-score),[11],3.4
same,glycan array binding signal (z-score),[12],-0.163
same,glycan array binding signal (z-score),[13],0.028
same,glycan array binding signal (z-score),[14],-0.238
same,glycan array binding signal (z-score),[15],-0.133
same,glycan array binding signal (z-score),[16],0.486
same,glycan array binding signal (z-score),[17],-0.308
same,glycan array binding signal (z-score),Gal(b1-6)Gal,-0.188
same,glycan array binding signal (z-score),Gal3S6S(b1-4)GlcNAc,6.47
same,glycan array binding signal (z-score),Gal3S6S(b1-4)GlcNAc6S,6.71
same,glycan array binding signal (z-score),Gal6S(b1-3)GlcNAc,7.3
same,glycan array binding signal (z-score),Gal6S(b1-3)GlcNAc6S,6.28
same,glycan array binding signal (z-score),Gal6S(b1-4)Glc,3.68
same,glycan array binding signal (z-score),Gal6S(b1-4)Glc6S,12.7
same,glycan array binding signal (z-score),Gal6S(b1-4)GlcNAc,4.8
same,glycan array binding signal (z-score),Gal6S(b1-4)GlcNAc6S,8.87
same,glycan array binding signal (z-score),[18],-0.175
